We go through 36 compounds from PubChem BioAssay.

Each structure is given as a SMILES string. The source made the active and inactive calls.

The assay can be described thus: growth modulation of vineyard yeast isolate – strain RM11-1a, OD600, basal, 24 h, primary screen (AID 1177).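 Note: cultures grown under basal conditions with no added stressor; test concentration not given here.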 As to conditions: S. cerevisiae RM11-1a growth, OD600, 24 h; higher = more signal, called active from +8 up or from −8 down.
`COC(=O)[C@H](C)NC(=O)CCC1CC(OC(=O)NCc2cccc3ccccc23)CC2(CCCC(COC(=O)NCc3ccccc3)O2)O1` (stereo partly specified): the z-score was 0.136 (inactive). As to `O=C1CCCC=C1C(O)C1CCCCC1` (stereo unspecified), the z-score is -0.647 (inactive). With `COc1ccc(COC(=O)NN=C2C[C@@H](O)[C@@H](O)[C@@H]3[C@@H]4C(=O)N(Cc5ccccc5)C(=O)[C@@H]4CC[C@@H]23)cc1`, the z-score was 0.325 (inactive). Turning to `CO[C@H]1COC(=O)CC=C[C@H](C)[C@H](OC)COC(=O)[C@@H](C)NC(=O)CC=C[C@@H]1C`, the z-score is -1.22 (inactive). With `CC(C)CON=C1[C@H]2CCn3c(=O)n(C)c(=O)n3[C@H]2[C@H](O)[C@@H]2O[C@H]12`, the z-score is -0.353 (inactive). In the case of `CCOC(=O)CCN1C(=O)[C@H]2[C@H]3[C@H](O)[C@H](O)CC(=NOCC=C(C)CCC=C(C)C)[C@@H]3CC[C@H]2C1=O` it was -0.839 (inactive); in that of `CC[C@@H](c1ccccc1)n1c(=O)n2n(c1=O)[C@H]1[C@H](O)[C@@H]3O[C@@H]3C(=NOCc3ccccc3)[C@H]1CC2`, -0.15 (inactive); in that of `CC(CCN1CCCc2nc(C)c(C)cc21)=NO[C@@H](C)c1cn([C@H](CO)Cc2ccccc2)nn1`, 0.792 (inactive). `COC(=O)[C@H](C)NC(=O)CCC1CC(OC(=O)NCCc2ccc(F)cc2)CC2(CCCC(COC(=O)NCC3CCCCC3)O2)O1` (stereo partly specified): the z-score was 0.363 (inactive). Regarding `CCOC(=O)[C@H](Cc1ccccc1)NC(=O)CCC1CC(OC(=O)NCc2ccc3c(c2)OCO3)CC2(CCCC(COC(=O)NCCCN3CCCC3=O)O2)O1` (stereo partly specified), the z-score is -0.012 (inactive).

For the compound `CC(CCC(=O)OC[C@H]1O[C@H](C#Cc2ccccc2)C=C[C@@H]1Oc1ccc(C)cc1)=NOC[C@@H](C)[C@H](OCc1ccccc1)C(C)C`, the z-score was -0.222 (inactive). Take `CCN1C(=O)[C@H]2[C@H]3[C@H](O)[C@H](O)CC(=NOC[C@@H](O)[C@H]4O[C@@H]5OC(C)(C)O[C@@H]5[C@H]4O)[C@@H]3CC[C@H]2C1=O`: the z-score was -0.0223 (inactive). Turning to `CC(C)CON=C1C[C@@H](O)[C@@H](O)[C@@H]2[C@@H]3C(=O)N(Cc4ccc5c(c4)OCO5)C(=O)[C@@H]3CC[C@@H]12`, the z-score is 0.64 (inactive). `C=CC[C@@H]1C=C[C@H](ON=C2C[C@@H](O)[C@@H](O)[C@@H]3[C@@H]4C(=O)N(CC)C(=O)[C@@H]4CC[C@@H]23)[C@@H](CO)O1`: the z-score was -0.466 (inactive). As to `CO[C@H]1COC(=O)CCC[C@H](C)[C@H](OC)COC(=O)CC=C[C@@H]1C`, the z-score was -1.93 (inactive). As for `COc1ccc2c(c1)O[C@@H](c1cccc(C(F)(F)F)c1)[C@H](O)C2=O`, the z-score is -1.04 (inactive). In the case of `CC(CCN1CCCc2nc(C)c(C)cc21)=NOC[C@@H](O)COCc1ccco1`, the z-score was -0.349 (inactive).

On to `CCN1C(=O)[C@H]2[C@H]3[C@H](O)[C@H](O)CC(=NO[C@@H]4O[C@H](CO)[C@@H](O)[C@H](O)[C@H]4O)[C@H]3CC[C@H]2C1=O`, for which the z-score is -0.782 (inactive). For the compound `CCOC(=O)[C@H](CC(C)C)NC(=O)CCC1CC(OC(=O)NCc2ccc3c(c2)OCO3)CC2(CCCC(COC(=O)NCCOc3ccccc3)O2)O1` (stereo partly specified), the z-score is 1.21 (inactive).

In the case of `O=C1C2=CC[C@H]3C(=O)N(c4ccc(F)cc4F)C(=O)[C@H]3[C@H]2[C@H](O)[C@@H]2O[C@H]12`, the z-score was -0.592 (inactive). As to `CC(=O)OC[C@H]1O[C@H](C#CCCc2ccccc2)C=C[C@@H]1OC(C)=O`, the z-score was 0.702 (inactive).

For the compound `CC(C)=NOC(C)CN1CCCc2nc(C)c(C)cc21` (stereo unspecified), the z-score was -0.0702 (inactive). As to `COC(=O)[C@H](C)NC(=O)CCC1CC(OC(=O)NCc2cccc3ccccc23)CC2(CCCC(COC(=O)NCCOc3ccccc3)O2)O1` (stereo partly specified), the z-score is 0.149 (inactive). For `C[C@@H]1CC[C@@H](C(=O)O)N[C@H]1c1cccc(N2CCOCC2)c1`, the z-score was -0.206 (inactive). In the case of `COC(=O)[C@@H]1CC[C@H](C)[C@@H](c2ccc(Br)cc2)N1C[C@H](O)CN=[N+]=[N-]` it was 0.347 (inactive). As for `CCOC(=O)[C@H](Cc1ccccc1)NC(=O)CCC1CC(OC(=O)NCCc2ccc(F)cc2)CC2(CCCC(COC(=O)NCc3cccc(C(F)(F)F)c3)O2)O1` (stereo partly specified), the z-score is 0.322 (inactive). In the case of `COc1cccc([C@H]2Oc3ccc(OC)cc3C(=NOCC[C@@H]3C=C[C@H](OC(C)=O)[C@@H](COC(C)=O)O3)[C@@H]2O)c1`, the z-score was 0.614 (inactive). In the case of `CC(=O)OC[C@H]1O[C@H](CC=NO[C@@H](C)c2cc(-c3c(C)cc(C)cc3C)no2)C=C[C@@H]1OC(C)=O`, the z-score is 0.142 (inactive).

Regarding `CCOC(=O)NN=C1C[C@@H](O)[C@@H](O)[C@@H]2[C@@H]3C(=O)N(c4ccc(F)cc4F)C(=O)[C@@H]3CC[C@H]12`, the z-score was -0.738 (inactive). In the case of `O=C1[C@H]2[C@H]3[C@H](O)[C@H](O)CC(=NO[C@@H]4O[C@H](CO)[C@@H](O)[C@H](O)[C@H]4O)[C@H]3CC[C@H]2C(=O)N1C[C@@H]1CCCO1` it was 0.855 (inactive); in that of `CCOC(=O)[C@H](Cc1ccccc1)NC(=O)CCC1CC(OC(=O)NCCc2ccc(F)cc2)CC2(CCCC(COC(=O)NCCC(C)C)O2)O1` (stereo partly specified), 1.05 (inactive). Turning to `CO[C@H]1COC(=O)[C@H](C)COC(=O)[C@@H](OCc2ccccc2)C=C[C@@H]1C`, the z-score was -0.077 (inactive). Consider `O=C1[C@H]2[C@H]3[C@H](O)[C@H](O)CC(=NOC[C@@H](O)COCc4ccco4)[C@@H]3CC[C@H]2C(=O)N1Cc1ccccc1`, for which the z-score was -0.426 (inactive). Consider `CC(C)=CCCC(C)=CCON=C1C[C@@H](O)[C@@H](O)[C@@H]2[C@@H]3C(=O)N(Cc4ccc5c(c4)OCO5)C(=O)[C@@H]3CC[C@H]12`, for which the z-score was 1.01 (inactive). Regarding `COC(=O)[C@H](C)NC(=O)CC=C[C@@H](C)[C@@H]1C=C[C@H](O)[C@@H](CO)O1`, the z-score is 0.253 (inactive). Consider `COc1ccc(COC(=O)NN=C2C[C@@H](O)[C@@H](O)[C@@H]3[C@@H]4C(=O)N(C[C@@H]5CCCO5)C(=O)[C@@H]4CC[C@@H]23)cc1`, for which the z-score is 0.513 (inactive).
